Our source for the growth inhibition values is PubChem BioAssay (NCI).

A short description of experiment [1]: NCI Yeast Anticancer Drug Screen. Data for the rad50 strain (AID 155).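 Note: 0% = growth of vehicle-only cultures of the same strain.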 To be noted: S. cerevisiae rad50 strain growth inhibition, hits give high values. A digest of the protocol: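 Readout: growth inhibition relative to vehicle-treated cultures. Compound exposure was carried out in a genetically defined yeast strain deficient in DNA damage repair.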
A short description of experiment [2]: NCI Yeast Anticancer Drug Screen. Data for the mec2-1 strain (AID 157). To be noted: S. cerevisiae mec2-1 strain, hits give high values. A digest of the protocol: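 Cells of the genetically defined mec2-1 yeast strain are incubated with test compound. Inhibition of growth is calculated against vehicle-treated controls.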
Experiment [3] in a line: NCI Yeast Anticancer Drug Screen. Data for the sgs1 mgt1 strain (AID 161).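 Note: 0% = growth of cultures given vehicle only.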 To be noted: S. cerevisiae sgs1 mgt1 strain, hits give high values. A digest of the protocol: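 Mutant yeast exposed to compound; growth scored against vehicle-only wells.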
A short description of experiment [4]: NCI Yeast Anticancer Drug Screen. Data for the cln2 rad14 strain (AID 165).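 Note: 0% = growth equal to vehicle treated cultures.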 To be noted: S. cerevisiae cln2 rad14 strain, hits give high values. Put shortly: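 The screen exposed genetically defined yeast (cln2 rad14) to test compounds and scored growth inhibition relative to vehicle-treated controls.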
Experiment [5] can be described thus: NCI Yeast Anticancer Drug Screen. Data for the bub3 strain (AID 167). As to conditions: S. cerevisiae bub3 mutant strain, hits give high values. A digest of the protocol: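 Readout: yeast growth inhibition, expressed relative to vehicle-only wells. The test organism is a mutant strain from a panel with lesions in DNA repair or checkpoint genes.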
Experiment [6] is described as follows: NCI Yeast Anticancer Drug Screen. Data for the mlh1 rad18 strain (AID 175). As to conditions: S. cerevisiae mlh1 rad18 strain growth inhibition, hits give high values. Put shortly: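 Compound-treated yeast growth, normalised to vehicle controls. Strain bears defined DNA repair mutations.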
[7] abbreviates: at 5.0 µM (retest, dose inferred, filed as 0.5).
Where [8] appears, read: at 50.0 µM (retest, dose inferred, filed as 5.0).

The panel holds about 79,000 compounds, 15% with a hit somewhere; the sample as a whole holds those more often. A number with no mark means an inactive call. The source made the active and inactive calls. Cut-off read from the data, not from the text of the source: active = growth inhibition above about 70%; inactive = the rest.

Take `CN(C)C=Nc1c2ccccc2nc2ccccc12`: the growth inhibition in experiment [1] (setting [7]) is 21%; in experiment [1] (setting [8]), 83% (active); in experiment [1] (at 50.0 µM), 71.1% (active); in experiment [2] (setting [7]) it was 23%; in experiment [2] (setting [8]) it was 80% (active); in experiment [2] (at 50.0 µM), 57.1%. Besides, the growth inhibition in experiment [3] (setting [7]) is 11%; in experiment [3] (setting [8]), 65%; in experiment [3] (at 50.0 µM) it was 68.7%; in experiment [4] (setting [7]) it was 37%; in experiment [4] (setting [8]) it was 60%; in experiment [4] (at 50.0 µM), 55.7%. For the same compound, the growth inhibition is 5% in experiment [5] (setting [7]), 71% (active) in experiment [5] (setting [8]) and 75% (active) in experiment [5] (at 50.0 µM).
`COC(=O)Cc1nc2ccccc2s1`: the growth inhibition in experiment [1] (setting [7]) is 1%; in experiment [1] (setting [8]) it was 99% (active); in experiment [1] (at 50.0 µM) it was 99.2% (active); in experiment [2] (setting [7]) it was -9%; in experiment [2] (setting [8]), 100% (active); in experiment [2] (at 50.0 µM), 99.5% (active). In addition, the growth inhibition in experiment [3] (setting [7]) is 11%; in experiment [3] (setting [8]) it was 92% (active); in experiment [3] (at 50.0 µM), 99.3% (active); in experiment [4] (setting [7]) it was 13%; in experiment [4] (setting [8]) it was 96% (active); in experiment [4] (at 50.0 µM) it was 97.3% (active). The growth inhibition in experiment [5] (setting [7]) was -10%; in experiment [5] (setting [8]), 100% (active); in experiment [5] (at 50.0 µM), 98.5% (active).
With `O=C(O)c1c([N+](=O)[O-])cc(C(F)(F)F)cc1[N+](=O)[O-]`, the growth inhibition in experiment [1] (setting [7]) is -20%; in experiment [1] (setting [8]) it was 6%; in experiment [1] (at 50.0 µM), -1.7%; in experiment [2] (setting [7]), 0%; in experiment [2] (setting [8]) it was 13%; in experiment [2] (at 50.0 µM), 4.3%. The growth inhibition is 1% in experiment [3] (setting [7]); 11% in experiment [3] (setting [8]); 14.9% in experiment [3] (at 50.0 µM); 9% in experiment [4] (setting [7]); 43% in experiment [4] (setting [8]); -29.6% in experiment [4] (at 50.0 µM). Moreover, the growth inhibition was 1% in experiment [5] (setting [7]); 10% in experiment [5] (setting [8]); -3.55% in experiment [5] (at 50.0 µM); 43% in experiment [6] (setting [7]); 9% in experiment [6] (setting [8]); 29% in experiment [6] (at 50.0 µM).
In the case of `CCOC(=O)c1[nH]n(-c2ccccc2)c(=O)c1/C=N/C(=S)N=Nc1c(O)[nH]c2ccccc12`, the growth inhibition in experiment [1] (setting [7]) was -9%; in experiment [1] (setting [8]) it was -9%; in experiment [1] (at 50.0 µM) it was -2.3%; in experiment [2] (setting [7]), -21%; in experiment [2] (setting [8]) it was -17%; in experiment [2] (at 50.0 µM), -23.4%. Also, the growth inhibition in experiment [3] (setting [7]) is -7%; in experiment [3] (setting [8]), -4%; in experiment [3] (at 50.0 µM), -22.6%; in experiment [4] (setting [7]), -18%; in experiment [4] (setting [8]), -20%; in experiment [4] (at 50.0 µM), 28.1%. The growth inhibition was -13% in experiment [5] (setting [7]); 2% in experiment [5] (setting [8]); -15.8% in experiment [5] (at 50.0 µM); -1% in experiment [6] (setting [7]); -2% in experiment [6] (setting [8]); -35.7% in experiment [6] (at 50.0 µM).
As to `COC(=O)c1nc(=S)[nH]c(C(=O)OC)c1C(=O)C(C)(C)C`, the growth inhibition in experiment [1] (setting [7]) was 6%; in experiment [1] (setting [8]) it was 24%; in experiment [1] (at 50.0 µM) it was -6.8%; in experiment [2] (setting [7]) it was 4%; in experiment [2] (setting [8]), 18%; in experiment [2] (at 50.0 µM), -10.4%. Further, the growth inhibition was 11% in experiment [3] (setting [7]); 22% in experiment [3] (setting [8]); -21.9% in experiment [3] (at 50.0 µM); 5% in experiment [4] (setting [7]); 22% in experiment [4] (setting [8]); 45.6% in experiment [4] (at 50.0 µM). For the same compound, the growth inhibition is 5% in experiment [5] (setting [7]), 26% in experiment [5] (setting [8]) and -25.2% in experiment [5] (at 50.0 µM).
For the compound `CCOC(=O)c1c(C)n(C)c2c1nnc1ccccc12`, the growth inhibition in experiment [1] (setting [7]) is 16%; in experiment [1] (setting [8]) it was 85% (active); in experiment [1] (at 50.0 µM), 64.7%; in experiment [2] (setting [7]) it was 15%; in experiment [2] (setting [8]) it was 79% (active); in experiment [2] (at 50.0 µM) it was 51.1%. Further, the growth inhibition is 19% in experiment [3] (setting [7]); 82% (active) in experiment [3] (setting [8]); 59% in experiment [3] (at 50.0 µM); 12% in experiment [4] (setting [7]); 69% in experiment [4] (setting [8]); 55.2% in experiment [4] (at 50.0 µM). The growth inhibition in experiment [5] (setting [7]) was 1%; in experiment [5] (setting [8]), 73% (active); in experiment [5] (at 50.0 µM), 46%.
With `C[C@]12CC[C@H]3[C@@H](CCC4=CC(=O)CC[C@@]43C)[C@@H]1CC[C@@H]2O[Si](O[C@H]1CC[C@H]2[C@@H]3CCC4=CC(=O)CC[C@]4(C)[C@H]3CC[C@]12C)(O[C@H]1CC[C@H]2[C@@H]3CCC4=CC(=O)CC[C@]4(C)[C@H]3CC[C@]12C)c1ccccc1`, the growth inhibition in experiment [1] (setting [7]) was 5%; in experiment [1] (setting [8]) it was 59%; in experiment [1] (at 50.0 µM) it was 75.9% (active); in experiment [2] (setting [7]), 1%; in experiment [2] (setting [8]), 62%; in experiment [2] (at 50.0 µM) it was 89.9% (active). The growth inhibition is -1% in experiment [3] (setting [7]); 93% (active) in experiment [3] (setting [8]); 97.5% (active) in experiment [3] (at 50.0 µM); -6% in experiment [4] (setting [7]); 33% in experiment [4] (setting [8]); 58.6% in experiment [4] (at 50.0 µM). For the same compound, the growth inhibition in experiment [5] (setting [7]) is 4%; in experiment [5] (setting [8]), 77% (active); in experiment [5] (at 50.0 µM), 81.5% (active); in experiment [6] (setting [7]), 1%; in experiment [6] (setting [8]), 84% (active); in experiment [6] (at 50.0 µM), 94.8% (active).
As to `C=CCCCCCCCCC(=O)CCCCCCCCC=C`, the growth inhibition in experiment [1] (setting [7]) was 0%; in experiment [1] (setting [8]), 2%; in experiment [1] (at 50.0 µM) it was 7.6%; in experiment [2] (setting [7]), -2%; in experiment [2] (setting [8]) it was 3%; in experiment [2] (at 50.0 µM), 9.2%. The growth inhibition in experiment [3] (setting [7]) was -2%; in experiment [3] (setting [8]), 0%; in experiment [3] (at 50.0 µM), -3.35%; in experiment [4] (setting [7]), 6%; in experiment [4] (setting [8]) it was 3%; in experiment [4] (at 50.0 µM) it was 58.8%. The growth inhibition in experiment [5] (setting [7]) was -1%; in experiment [5] (setting [8]), 4%; in experiment [5] (at 50.0 µM) it was 14%; in experiment [6] (setting [7]), -4%; in experiment [6] (setting [8]), 1%; in experiment [6] (at 50.0 µM), 5.75%.
With `CC(C)C1=CC2=CC(=O)C3C(C)(C)CCCC3(C)C2=C(O)C1=O` (stereo not given), the growth inhibition was 90% (active) in experiment [1] (setting [7]); 88% (active) in experiment [1] (setting [8]); 87.8% (active) in experiment [1] (at 50.0 µM); 99% (active) in experiment [2] (setting [7]); 94% (active) in experiment [2] (setting [8]); 89.8% (active) in experiment [2] (at 50.0 µM). Also, the growth inhibition in experiment [3] (setting [7]) was 98% (active); in experiment [3] (setting [8]) it was 94% (active); in experiment [3] (at 50.0 µM), 90% (active); in experiment [4] (setting [7]), 24%; in experiment [4] (setting [8]) it was 86% (active); in experiment [4] (at 50.0 µM) it was 85.5% (active). Besides, the growth inhibition in experiment [5] (setting [7]) was 49%; in experiment [5] (setting [8]), 93% (active); in experiment [5] (at 50.0 µM), 87.4% (active).
For `CCS(=O)(=O)OC(C)CCl` (stereo not given), the growth inhibition in experiment [1] (setting [7]) was -2%; in experiment [1] (setting [8]), -3%; in experiment [1] (at 50.0 µM), -5.65%; in experiment [2] (setting [7]), 1%; in experiment [2] (setting [8]) it was 0%; in experiment [2] (at 50.0 µM) it was -14.7%. The growth inhibition in experiment [3] (setting [7]) was 0%; in experiment [3] (setting [8]), -1%; in experiment [3] (at 50.0 µM) it was 11.8%; in experiment [4] (setting [7]), -2%; in experiment [4] (setting [8]), 2%; in experiment [4] (at 50.0 µM), 70.2% (active). The growth inhibition in experiment [5] (setting [7]) was -2%; in experiment [5] (setting [8]), -3%; in experiment [5] (at 50.0 µM), -4.9%; in experiment [6] (setting [7]), -2%; in experiment [6] (setting [8]) it was -5%; in experiment [6] (at 50.0 µM) it was 49.5%.
